From PubChem BioAssay
Sampled rows, rich in hits. Any-hit rate of the full collection: about 15%.
12-LOX inh – ALOX12 (human) lipoxygenase inhibition. P18054. AID 1671190. actives 1.1% (n = 580,000). Potency, µM (top dose mostly 108 µM), inactives show at the highest dose activity change, negative = inhibition, hits mostly inhibitors. purified 12hLO, xylenol orange hydroperoxide absorbance
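Hydroperoxide product was detected by ferrous iron/xylenol orange as the 573 to 405 nm absorbance ratio. Arachidonic acid at 40 uM (final) was turned over for 30 min at room temperature by 150 nM human 12hLO, pH 7.0 Hepes buffer, after 15 min compound preincubation.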
TDP1 cell noCPT – qHTS for Inhibitors of human tyrosyl-DNA phosphodiesterase 1 (TDP1): qHTS in cells in absence of CPT. DT40 Tdp1-/- hTDP1 cells, no CPT, ATP luminescence, 48 h. Potency, µM (highest dose often 46.2 µM), for inactives: top-dose activity change, negative = growth inhibition, most hits filed as inhibitors. actives 15% (n = 420,000). AID 686978, 2013; also: nearly all actives have a fitted effect of over 55% in size
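Growth of hTDP1-complemented DT40 Tdp1-knockout cells is measured by ATP luminescence after at least 48 hr compound exposure at 37 °C, with DMSO substituting for the 20 nM CPT used in the parallel screen.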
ELG1 repair inh – ELG1-dependent DNA repair inhibition. HEK293T ELG1-luciferase reporter, luminescence, 16 h; DNA damage induced by 5-fluorouridine. Potency, µM (doses to about 46.1 µM), for inactives: top-dose activity change, negative = inhibition, usual class: inhibitors. actives 2.3% (n = 330,000). AID 504467; also: nearly all actives have a fitted effect of over 55% in size
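Overnight (16 hr) co-exposure of 2,000 cells/well to 5-fluorouridine and compound at 37 °C preceded detection. Luciferase was quantified via ONE-Glo luminescence; loss of signal denotes inhibition.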
RORg inh – blocks mouse ROR gamma transcriptional activity; Drosophila S2 Gal4-RORgamma UAS-luciferase reporter, 20 h; Potency, µM (highest dose often 53.6 µM), inactives show at the highest dose activity change, negative = inhibition, usual class: inhibitors; actives 5.4% (n = 310,000); P51450; also: nearly all actives have a fitted effect of over 60% in size
Target sequence (P51450 whole entry, looked up, the tested form may be a part): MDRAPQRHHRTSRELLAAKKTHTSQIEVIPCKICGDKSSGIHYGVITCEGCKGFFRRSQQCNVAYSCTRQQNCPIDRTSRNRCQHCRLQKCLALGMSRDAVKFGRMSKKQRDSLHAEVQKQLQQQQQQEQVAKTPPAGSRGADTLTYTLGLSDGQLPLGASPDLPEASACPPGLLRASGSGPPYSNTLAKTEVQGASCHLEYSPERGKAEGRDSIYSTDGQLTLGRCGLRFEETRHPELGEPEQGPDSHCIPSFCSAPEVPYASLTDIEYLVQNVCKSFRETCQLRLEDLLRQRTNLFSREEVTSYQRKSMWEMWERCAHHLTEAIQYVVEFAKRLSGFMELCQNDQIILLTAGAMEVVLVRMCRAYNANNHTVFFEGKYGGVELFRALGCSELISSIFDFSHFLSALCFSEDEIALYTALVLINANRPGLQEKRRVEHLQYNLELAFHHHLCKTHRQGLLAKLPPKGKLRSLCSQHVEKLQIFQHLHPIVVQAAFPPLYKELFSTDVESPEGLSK
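Read-out: Photinus luciferase luminescence; inhibitors lower reporter signal. Insect Schneider cells with Gal4-ROR gamma fusion under metallothionein promoter, UAS reporter; 700 uM final copper sulfate induction, 20 hr, ambient temperature.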
VP16 counter – counter-screen for ROR gamma inhibitors: Gal4-VP16 reporter; Drosophila S2 Gal4-VP16 UAS-luciferase, luminescence, 20 h; Potency, µM (highest dose often 53.6 µM), inactives show at the top dose activity, negative = inhibition, usual class: inhibitors; actives 3.5% (n = 310,000); AID 2546;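 also: Gal4-VP16 expression switched on by copper sulfate through the metallothionein promoter; nearly all actives have a fitted effect of over 50% in size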
TDP1 cell CPT – DT40-hTDP1 cell growth loss with CPT; chicken DT40 Tdp1-/-;hTDP1 cells + 20 nM CPT, ATP luminescence, 48 h; Potency, µM (doses to about 46.2 µM), for the others: top-dose activity change, negative = growth inhibition, most hits filed as inhibitors; actives 12% (n = 420,000); also: nearly all actives have a fitted effect of over 55% in size
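Chicken DT40 Tdp1-/- cells complemented with human TDP1, 400 cells/well, exposed to compounds plus 20 nM camptothecin for at least 48 h at 37 C; viability read as ATP content by CellTiter-Glo luminescence.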
Numbers without * were called inactive; ? = inconclusive; · = not tested or not shown; [ ] = another dose, or the depositor's remark. Calls follow the shape of the dose curve; as a rule, active = well fitted curve in the direction sought with a large enough effect; inconclusive = small, poorly fitted or top-dose-only effect, or another doubt; inactive = no such curve, though single readings can be large; an effect the other way counts as inactive or inconclusive. % is scaled to controls: 0 for no effect and ±100 for the full control effect; potency is read from the fitted curve at half-maximal effect.

SMILES | 12-LOX inh | TDP1 cell noCPT | ELG1 repair inh | RORg inh | VP16 counter | TDP1 cell CPT
Cc1ccc(CC(=O)Nc2cc(C(C)(C)C)ccc2O)cc1 | -22% | · | · | · | · | ·
O=C(NC1CCN(Cc2ccc(F)cc2)CC1)c1ccccc1 | -11% | -27% | 9% | -14% | -5% | -4%
O=C(c1cc(COc2cccc3cnccc23)on1)N1CCCC(CCCO)C1 (stereo not drawn) | 2% | 0.65µM* | -8% | ? | 2.8µM* | 1.2µM*
O=C(C1=C[C@@H](c2coc3ccccc3c2=O)C[C@@H](OCc2ccc(CO)cc2)O1)N1CCN(Cc2ccccc2)CC1 | · | ? | ? | 25% | 1% | 18µM*
O=C(Nc1nc(-c2ccccc2)cs1)C1CCCN(S(=O)(=O)c2ccccc2)C1 (stereo not drawn) | ? | 6.5µM* | 2.3µM* | 21% | 7% | 6.5µM*
CCCNC(=O)c1c(CSc2ccc(Cl)cc2)noc1C(=O)NCc1ccccc1 | -24% | ? | · | · | · | ?
O=C(c1ccc(S(=O)(=O)N2CCCCC2)cc1)N1CCN=C1SCc1cccnc1 | 10% | ? | ? | 5% | 6% | 16µM*
CCCCNC(=O)c1ccc(NC(=O)CCc2ccccc2)cc1 | 11% | · | · | · | · | ·
CCNC(=O)N1CC(C(=O)N(C)C)C2(CCOCC2)C1 (stereo not drawn) | 57% | · | · | · | · | ·
CCn1cc(CN2CCCC(C(=O)c3ccc(-c4ccccc4)c(F)c3)C2)cn1 (stereo not drawn) | ? | 23µM* | -22% | 8% | 1% | 18µM*
Cc1ccc(/C=N/Nc2nc3ccccc3[nH]2)s1 | ? | ? | ? | 4.5µM* | 5µM* | 15µM*
COCCNc1nc2cc(-c3ccc(C)cc3)sc2c(=O)n1C | -11% | ? | · | · | · | ?
Cc1ccccc1OCC(=O)Nc1sc2c(c1C#N)CCC2 | 4% | -29% | ? | -25% | -4% | ?
COc1cc([C@@H]2[C@H]3CNCC=C3C(C#N)=C(N)C2(C#N)C#N)ccc1OC(C)C | 43% | ? | ? | -1% | 0% | 9.2µM*
COc1ccc(CN2CCN(C(=O)CN3C(=O)C4C5C=CC(C5)C4C3=O)CC2)c(OC)c1OC (stereo not drawn) | 0% | ? | ? | -28% | 6.3µM* | -28%
COCc1cccc(-c2n[nH]c3c2CC(=O)N(CCOc2ccccc2)C3)c1 | 4%[176 µM] | · | · | · | · | ·
C[C@@H](c1ccccc1)N1C[C@H](COCc2ccccc2)Oc2cc(N3CC[C@H](N(C)C)C3)ccc2S1(=O)=O | -23% | ? | · | · | · | ?
Cc1c(NC(=O)/C(C#N)=C/c2ccc(-c3ccccc3Cl)o2)c(=O)n(-c2ccccc2)n1C | -20% | 29µM* | ? | 26% | -4% | ?
CCN1CCN(C2=C(NS(=O)(=O)c3ccccc3)C(=O)c3ccccc3C2=O)CC1 | 28% | 16µM* | ? | 10µM* | ? | 21µM*
COc1ccc(CN2CC3(CCN(S(=O)(=O)Cc4ccccc4)CC3)C2=O)cc1 | 19% | · | · | · | · | ·
CCCCCCNC(=O)C(C#N)c1nc2ccccc2nc1N1CCOCC1 (stereo not drawn) | 405% | -16% | -1% | 12% | 9% | ?
COC1CCC(C(=O)N2CC(CNc3ccccc3)C3(C2)CN(c2ccccc2)C3)CC1 (stereo not drawn) | 18%[176 µM] | · | · | · | · | ·
O=C(Nc1cccc2[nH]ncc12)c1ccc(F)cc1 | 0% | 7.3µM* | ? | -3% | 17% | ?
N#CC(C(=O)NCc1ccccc1)c1nc2ccccc2nc1N1CCN(CCc2ccccc2)CC1 (stereo not drawn) | -6% | · | · | · | · | ·
CCN1c2cc(C(=O)Nc3ccc(Br)cc3)ccc2C(=O)N2CCCCCC21 (stereo not drawn) | -15% | · | · | · | · | ·
Cc1ccc(SC(C)C(=O)Nc2c(C)cccc2C)cc1 (stereo not drawn) | 3% | · | · | · | · | ·
CCOc1ccc(-c2nnc3ccc(SCC(=O)N4CCCCC4)nn23)cc1 | -26% | -26% | ? | 11% | 19% | -7%
CCc1ccc(CN(C)C(=O)c2cc(S(=O)(=O)N3CCN(CC)CC3)ccc2Cl)cc1 | -20% | 18µM* | -19% | · | · | ?
